# Measurements published in PubChem BioAssay (NCI).
# This is part of a sample that, as a whole, favours compounds with a hit. Of some 83,000 tested, about 20% had one in any assay.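 Cells were grown in 96-well plates and exposed to the test compound at a single concentration for 48 hours; results are reported as percent growth, with values below 10 considered active.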 Unmarked numbers belong to inactive results. Active and inactive are the calls of the source.
# Experiments:
# Assay in all cases: NCI-60 one-dose screen, 48 h (100 = growth as untreated, 0 = no growth, -100 = all killed)
# Conditions in all cases: 10 µM unless noted
# [1] = tested on: NCI-H23 lung
# [2] = tested on: NCI-H226 lung
# [3] = tested on: NCI-H322M lung
# [4] = tested on: HOP-62 NSCLC
# [5] = tested on: NCI-H460 lung
# [6] = tested on: HOP-92 NSCLC
# [7] = tested on: NCI-H522 lung
# [8] = tested on: A549/ATCC NSCLC
# [9] = tested on: 786-0 renal
# [10] = tested on: COLO 205 colon
# [11] = tested on: DU-145 prostate
# [12] = tested on: K-562 leukemia
# [13] = tested on: MALME-3M melanoma
# [14] = tested on: MDA-MB-231 breast
# [15] = tested on: RXF 393 renal
# [16] = tested on: SF-268 CNS
# [17] = tested on: SF-295 CNS
# [18] = tested on: SF-539 CNS
# [19] = tested on: UACC-257 melanoma
# [20] = tested on: M14 melanoma
SMILES,growth [1],growth [2],growth [3],growth [4],growth [5],growth [6],growth [7],growth [8],growth [9],growth [10],growth [11],growth [12],growth [13],growth [14],growth [15],growth [16],growth [17],growth [18],growth [19],growth [20]
CCn1cc(C(=O)N/N=C/c2ccccc2)c(=O)c2cc(F)c(N3CCNC(C)C3)c(F)c21 (stereo not given),68.5%,87.4%,52.4%,68.6%,-73% (active),55.8%,-75.3% (active),-83.9% (active),-67.4% (active),-74.4% (active),-87.9% (active),-39.4% (active),-78% (active),-70.4% (active),-61.3% (active),38.9%,8.87% (active),-86.9% (active),39.6%,-49.7% (active)
CCN(CC)C(=O)C1=C(C)NC(=O)NC1c1ccc2c(c1)OCO2 (stereo not given),103%,100%,109%,105%,106%,109%,96.6%,106%,106%,114%,113%,101%,108%,108%,102%,102%,103%,96.2%,103%,104%
Cc1cc(=O)oc2cc(Oc3nc(Br)cn4c(Br)cnc34)ccc12,63.9%,53.6%,76.8%,51.7%,73.9%,37.2%,54.8%,77.8%,29%,113%,75%,93.6%,46.9%,29.6%,44.2%,56.6%,99.9%,47.2%,89.1%,82.8%
COC(=O)[C@@]1(C)CC[C@]2(C)CC[C@]3(C)C4=CC=C5C(=CC(=O)C(O)=C5C)[C@]4(C)[C@@H](O)C[C@@]3(C)[C@@H]2C1,49.2%,98.7%,96.8%,89.7%,63.6%,-3.8% (active),-24.2% (active),88.3%,-30.3% (active),12.8%,21.3%,8.3% (active),7.58% (active),-0.344% (active),-35.1% (active),62.5%,74.8%,-8.84% (active),32%,7.16% (active)
CC(C)(C)CC(C)(C)Nc1c(-c2c(O)c3ccccc3oc2=O)nc2sc3ccccc3n12,44.1%,56.7%,42.5%,23.1%,16.6%,10.8%,32.8%,30.9%,35.6%,28.7%,53.7%,11.8%,50.7%,61.9%,65.9%,48%,3.5% (active),44%,38.1%,41.7%
Cc1nc(N/N=C/c2cn(-c3ccccc3)nc2-c2cc3ccccc3oc2=O)sc1N=Nc1ccccc1,93.7%,95.4%,104%,66%,99.7%,97.1%,66.2%,96.6%,97.3%,105%,105%,34%,89.6%,87.7%,94.6%,94.9%,81.6%,87.7%,94.5%,70.7%
CCSc1ccnc(N)n1,120%,101%,106%,94%,113%,98%,105%,118%,98.3%,125%,105%,121%,86.3%,104%,125%,93.9%,105%,105%,102%,112%
Cc1nc2sc(C(=O)Nc3ccccn3)c(N)c2cc1C(C)O (stereo not given),84.3%,85.8%,83.1%,63.9%,80.2%,74.3%,59.9%,82%,82.1%,75.1%,103%,31.1%,97.9%,59.1%,71.2%,83.6%,65.1%,59.8%,81.6%,49.3%
COc1ccc(Oc2ccc(/C=C/C(=O)c3ccc(OC)c(OC)c3)cc2)cc1,83.7%,90.9%,86.7%,118%,93.9%,83.7%,57.4%,81.8%,103%,91.9%,76.6%,66%,92.9%,94.3%,101%,97.1%,87%,100%,78.6%,92.9%
COc1cc([C@@H](CCO)C[C@H](C)c2ccc3ccccc3c2)cc(OC)c1OC,54.6%,56.4%,46.7%,40.6%,17.3%,30.8%,-7.95% (active),46.8%,28%,16.1%,47.1%,12.1%,44.5%,43.8%,32.3%,48.9%,19.6%,9.87% (active),60.6%,15.5%
COc1cc(OC)c2c(=O)c3c(CC=C(C)C)cc(OC)c(O)c3oc2c1,93.7%,99.3%,83.7%,89.1%,99.2%,77%,53%,90.8%,90.1%,111%,85%,61.4%,114%,91.1%,100%,93.6%,89.7%,91.4%,107%,91%
C=C1C(=O)O[C@H]2[C@H]1CC/C(COC(=O)C(=O)c1c[nH]c3ccc(Cl)cc13)=C\CC[C@@]1(C)O[C@@H]21,-55.7% (active),-73% (active),-76.2% (active),-53.1% (active),-72.9% (active),-92.8% (active),-48.4% (active),-82.2% (active),-99.1% (active),-51.9% (active),-96.2% (active),2.92% (active),-75.7% (active),-74.8% (active),-92.9% (active),-81.3% (active),-10.6% (active),-78.5% (active),-75.9% (active),-83.1% (active)
NS(=O)(=O)c1ccc(C(=O)N=Nc2c(O)[nH]c3ccc(Cl)cc23)cc1,98.3%,103%,104%,100%,106%,103%,89.3%,104%,102%,120%,102%,98.3%,90.3%,98.7%,109%,91.9%,98.7%,96.4%,103%,102%
COC1C(O)CC(OC2CC(OC3CC(O[C@@H]4C(=O)c5c(cc6cc(OC7CC(OC8CC(O)C(O)C(C)O8)C(O)C(C)O7)c(C)c(O)c6c5O)CC4[C@H](OC)[C@@H](O)C(C)=O)OC(C)C3O)OC(C)C2O)OC1C (stereo not given in full),-12.1% (active),-16.6% (active),4.31% (active),-3.94% (active),7.99% (active),5.01% (active),-26.4% (active),3.44% (active),8.03% (active),-21.3% (active),15.8%,9.22% (active),-11.6% (active),36.2%,-57.5% (active),21.5%,8.38% (active),-6.81% (active),-14.7% (active),-21.2% (active)
C=CC(CC(c1ccccc1)(c1ccccc1)c1ccccc1)N(CC)CC (stereo not given),71.7%,75.7%,90%,87.5%,62.6%,54.8%,84.1%,82.5%,67.8%,64.5%,58.8%,25.4%,54%,53.4%,40.6%,73.9%,78.8%,69.1%,79.3%,30.1%
Cc1ccc(C2CC(c3cccc(Nc4ccncc4)c3)=Nc3c(N)nc(N)nc3N2)cc1 (stereo not given),56%,88.9%,67.4%,86.4%,23.1%,49.8%,75.7%,28.3%,36.4%,52.3%,70.9%,21.3%,78.7%,66.1%,55.6%,63.1%,67%,67.9%,63.7%,42.3%
